# “And” between values parts separate entries of the source, which are not always exact repeats. Equal entries are not always repeated. Where a structure was tested more than once in an assay, its records may differ in their call. The source made the active and inactive calls. The calls were made as follows: active = hit-call score of the fitted dose curve at least 0.9, where 1 is the maximum; inactive = score below 0.9.
# Legend:
# [1] = BSK_BT_PBMCCytotoxicity: PBMC Cytotoxicity Assessment in the BioMAP Diversity Plus: BT Assay (AID 2284225); settings: primary human B cells with PBMC;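 also: PBMC viability measured by Alamar Blue dye reduction fluorescence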
# How it was run: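 Viability by Alamar Blue reduction (6 h, ex/em 546/580 nm) after 90 h culture of SEB/TSST-1-activated PBMC (20 ng/mL each) given compound 1 h before activation. DMSO served as baseline for curve fitting.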
# [2] = read-out: Secreted IgG (sIgG), gene 3500; test: BSK_BT_sIgG: BioMAP Diversity Plus: BT Assay for Secreted IgG (sIgG) Biomarker Activity (AID 2284226); settings: primary human B cells with PBMC
# How it was run: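 ELISA quantitation of secreted IgG from human B cells co-cultured with PBMC, sampled 24 h post-dosing. Values fitted relative to DMSO vehicle as baseline, positive fitting direction.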
# [3] = BSK_BT_Bcell_Proliferation: Viability Assessment in the BioMAP Diversity Plus: BT Assay for B cell Proliferation (AID 2284227); settings: primary human B cells with PBMC
# How it was run: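 Read-out is absorbance at 560 nm from sulforhodamine B staining of total protein, reflecting relative cell numbers in a human B cell and PBMC co-culture after 72 h of chemical exposure. Values were referenced to DMSO.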
# [4] = read-out: Interleukin 6 (IL6), IL6 (gene 3569); test: BSK_BT_xIL6: BioMAP Diversity Plus: BT Assay for Interleukin 6 (IL6) Biomarker Activity (AID 2284228); settings: primary human B cells with PBMC
# How it was run: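 IL-6 secretion measured (Luminex xMAP) in human primary B cell + PBMC co-culture at 24 h of chemical exposure; DMSO served as negative control and activity baseline, with curves fitted for increase.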
# [5] = read-out: Interleukin 17A (IL17A), IL17A (gene 3605); test: BSK_BT_xIL17A: BioMAP Diversity Plus: BT Assay for Interleukin 17A (IL17A) Biomarker Activity (AID 2284229); settings: primary human B cells with PBMC
# How it was run: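 Human primary B cells plus PBMC, treated 24 h with chemicals; supernatant IL-17A quantified on Luminex xMAP beads. Gain of signal over DMSO control scored as activity.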
# [6] = read-out: Tumor necrosis factor (Homo sapiens) (UniProt P01375); test: BSK_BT_xTNFa: BioMAP Diversity Plus: BT Assay for Tumor necrosis factor alpha (TNF-alpha) Biomarker Activity (AID 2284230); settings: primary human B cells with PBMC
# How it was run: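 Human primary co-culture of B cells and peripheral blood mononuclear cells; TNF-alpha in supernatant, 24 h post-dose, Luminex multiplex; DMSO = baseline.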
# [7] = read-out: Vascular cell adhesion molecule 1 (VCAM1), VCAM1 (gene 7412); test: BSK_MyoF_VCAM1: BioMAP Diversity Plus: MyoF Assay for Vascular cell adhesion molecule 1 (VCAM1) Biomarker Activity (AID 2284231); settings: primary human lung fibroblasts
# How it was run: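 VCAM-1 levels, lung fibroblasts, ELISA, 24 h exposure, increase scored relative to DMSO.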
# [8] = TAMU_PeakParms_SingleDonor1434_Chronotropy: Texas A&M University (TAMU) 1.5-hr Human Induced Pluripotent Stem Cell (iPSC)-derived Cardiomyocytes Calcium (Ca+2) Flux Assay for Cardiotoxicity: Chronotropy (changes in peak frequency) (AID 2284217); settings: actives raise or lower the signal
# How it was run: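 iPSC-CMs, donor 1434; 4 conc (0.2–100 uM), 0.5% v/v DMSO, 90 min, 37C/5% CO2; Ca2+ flux fluorescence → peak.freq.avg; peak.freq.avg = 0 dropped; bidirectional fit vs DMSO; EC05 POD.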
# [9] = CCTE_Mundy_HCI_Cortical_Synap_Neur_Matur_NeuriteSpotCountPerNeuriteLength: CCTE's Synaptogenesis and Neurite Maturation Assay in rat cortical cells for Neurite Spot Count per Neurite Length, Mundy Lab (AID 2284210)
# How it was run: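 Read-out: synaptophysin puncta counted along MAP2-stained neurites, normalised to neurite length, by automated high-content imaging. Rat cortical cells; AraC DIV 5; chemical dosing DIV 7; termination DIV 12. DMSO baseline.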
# [10] = CCTE_Mundy_HCI_Cortical_Synap_Neur_Matur_BPCount: CCTE's Synaptogenesis and Neurite Maturation Assay in rat cortical cells for Branch Point Count, Mundy Lab (AID 2284211)
# How it was run: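 HCI read-out of branch points from MAP2/synaptophysin/Hoechst immunofluorescence; rat cortical cultures, AraC DIV 5, dosing DIV 7, fixed DIV 12; fit in positive direction vs DMSO baseline.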
# [11] = CCTE_Mundy_HCI_Cortical_NOG_NeuriteCount: CCTE's Neurite Outgrowth Assay in rat cortical cells for Neurite Count, Mundy Lab (AID 2284212);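 also: cells fixed about two days after chemical exposure began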
# How it was run: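 Rat cortical primary cells; compound added 2 h post-plating, 1/10 dilution of working solution. Anti-betaIII-tubulin/AF488 ICC; ArrayScan neurite count vs DMSO.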
# [12] = CCTE_Mundy_HCI_Cortical_NOG_NeuriteLength: CCTE's Neurite Outgrowth Assay in rat cortical cells for Neurite Length, Mundy Lab (AID 2284213)
# How it was run: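 First, rat primary cortical cells were plated and, 2 h later, given test chemical as a 1/10 dilution. Finally, βIII-tubulin immunostaining enabled automated imaging of neurite length.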
# [13] = CCTE_Mundy_HCI_Cortical_Synap_Neur_Matur_NeuriteLength: CCTE's Synaptogenesis and Neurite Maturation Assay in rat cortical cells for Neurite Length, Mundy Lab (AID 2284214)
# How it was run: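 Neurite length quantified by automated high-content imaging of MAP2, synaptophysin and Hoechst staining. Rat cortical cells received chemical from DIV 7 to DIV 12 […], glial growth arrested by AraC at DIV 5; DMSO baseline.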
# [14] = CCTE_Mundy_HCI_Cortical_Synap_Neur_Matur_NeuriteSpotCountPerNeuron: CCTE's Synaptogenesis and Neurite Maturation Assay in rat cortical cells for Neurite Spot Count per Neuron Count, Mundy Lab (AID 2284215)
# How it was run: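 Developing rat cortical neurons, with glia suppressed by AraC, are exposed to chemicals from DIV 7 to DIV 12. Automated fluorescence imaging of MAP2-labelled neurites and synaptophysin puncta yields a count per neuron, normalised against DMSO wells.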
# [15] = CCTE_Mundy_HCI_Cortical_Synap_Neur_Matur_SynapseCount: CCTE's Synaptogenesis and Neurite Maturation Assay in rat cortical cells for Synapse Count, Mundy Lab (AID 2284218)
# How it was run: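 High-content imaging of synaptophysin puncta per MAP2-positive neuron (Hoechst nuclei) in rat cortical cells exposed DIV 7–12 after glial arrest with AraC at DIV 5; decrease relative to DMSO scored.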
# [16] = CCTE_Mundy_HCI_Cortical_Synap_Neur_Matur_NeuriteCount: CCTE's Synaptogenesis and Neurite Maturation Assay in rat cortical cells for Neurite Count, Mundy Lab (AID 2284222);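 also: exposure from day 7 to day 12 in vitro with readout at day 12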
# How it was run: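 Primary rat cortical cells were plated, treated with AraC at DIV 5, then exposed to chemicals from DIV 7 through DIV 12. After fixation and immunostaining for MAP2 and synaptophysin, imaging quantified neurites, with DMSO as the negative control.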
# [17] = CCTE_Mundy_HCI_Cortical_Synap_Neur_Matur_CellBodySpotCount: CCTE's Synaptogenesis and Neurite Maturation Assay in rat cortical cells for Cell Body Spot Count, Mundy Lab (AID 2284223)
# How it was run: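 Chemicals were applied to AraC-treated rat primary cortical cells at DIV 7 and measured at DIV 12. Fixed cells were labelled for MAP2, synaptophysin and nuclei, and high-content imaging gave cell body synaptophysin spot counts per neuron relative to DMSO.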
# [18] = UKN2_HCS_IMR90_cell_viability: Viability Assessment in the University of Konstanz (UKN) Leist Lab Neural Crest Cell Migration Assay in human induced IMR90 Pluripotent Stem Cells (UKN2) (AID 2284233);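 also: cells exposed to compound for 24 h after a 24 h migration phase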
# How it was run: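 Viability read as calcein-AM fluorescence by high-content imaging, Hoechst co-stain, 30 min. Human iPSC (IMR90) neural crest cells had migrated 24 h into stopper-defined gaps before 24 h chemical exposure. Fitted bidirectionally relative to DMSO.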
# Chain of Tumor necrosis factor (Homo sapiens) (P01375 whole entry, looked up): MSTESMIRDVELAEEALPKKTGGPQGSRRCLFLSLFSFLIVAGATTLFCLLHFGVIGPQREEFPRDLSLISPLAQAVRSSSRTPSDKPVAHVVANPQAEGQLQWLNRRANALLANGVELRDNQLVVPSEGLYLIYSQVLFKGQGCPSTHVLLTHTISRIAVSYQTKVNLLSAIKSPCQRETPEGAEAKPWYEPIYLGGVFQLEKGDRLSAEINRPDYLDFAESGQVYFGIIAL
structure (smiles),measurement,setting,value
CC(=O)OC(C)(C)C1CC=C(C)CC1 (configuration not stated),outcome,[1],inactive
same,outcome,[2],inactive
same,outcome,[3],inactive
same,outcome,[4],inactive
same,outcome,[5],inactive
same,outcome,[6],inactive
same,outcome,[7],inactive
OCC(F)(OC(F)(F)C(F)(OC(F)(F)C(F)(F)C(F)(F)F)C(F)(F)F)C(F)(F)F (configuration not stated),AC50,[1],2.62 µM (active) and 5.68 µM (active)
same,AC50,[2],5290 nM (active)
same,outcome,[2],inactive
same,AC50,[3],3.33 µM (active)
same,outcome,[3],inactive
same,outcome,[4],inactive
same,outcome,[5],inactive
same,AC50,[6],4920 nM (active)
same,outcome,[6],inactive
same,AC50,[7],6210 nM (active)
same,outcome,[7],inactive
CCOC(=O)C=Cc1ccccc1,outcome,[1],inactive
same,outcome,[2],inactive
same,outcome,[3],inactive
same,outcome,[4],inactive
same,outcome,[5],inactive
same,outcome,[6],inactive
same,outcome,[7],inactive
c1ccc2c(c1)-c1ccc3ccc4cccc5cc-2c1c3c45,outcome,[1],inactive
same,outcome,[2],inactive
same,AC50,[3],1.98 µM (active)
same,AC50,[4],39.8 nM (active)
same,outcome,[5],inactive
same,outcome,[6],inactive
same,AC50,[7],2780 nM (active)
c1ccc(Sc2ccccc2)cc1,outcome,[1],inactive
same,outcome,[2],inactive
same,outcome,[3],inactive
same,outcome,[4],inactive
same,outcome,[5],inactive
same,outcome,[6],inactive
same,AC50,[7],34100 nM (active)
C=C1CC/C=C(\C)CC[C@@H]2[C@@H]1CC2(C)C,outcome,[1],inactive
same,outcome,[2],inactive
same,outcome,[3],inactive
same,outcome,[4],inactive
same,outcome,[5],inactive
same,outcome,[6],inactive
same,AC50,[7],23900 nM (active)
O=S1(=O)CC(Cl)(Cl)C(Cl)(Cl)C1,AC50,[1],0.874 µM (active)
same,AC50,[2],329 nM (active)
same,AC50,[3],0.537 µM (active)
same,AC50,[4],416 nM (active)
same,AC50,[5],346 nM (active)
same,AC50,[6],749 nM (active)
same,AC50,[7],1420 nM (active)
CC1(C)[C@H](C=C(Cl)Cl)[C@H]1C(=O)OCc1cccc(Oc2ccccc2)c1,outcome,[1],inactive
same,outcome,[2],inactive
same,outcome,[3],inactive
same,outcome,[4],inactive
same,outcome,[5],inactive
same,outcome,[6],inactive
same,outcome,[7],inactive
COc1ccccc1NC(=O)CC(C)=O,outcome,[1],inactive
same,outcome,[2],inactive
same,outcome,[3],inactive
same,outcome,[4],inactive
same,outcome,[5],inactive
same,outcome,[6],inactive
same,outcome,[7],inactive
O=S(=O)(O)C(F)(F)C(F)(F)OC(F)(F)C(F)(F)F,outcome,[1],inactive
same,outcome,[2],inactive
same,outcome,[3],inactive
same,outcome,[4],inactive
same,outcome,[5],inactive
same,outcome,[6],inactive
same,outcome,[7],inactive
OCCN1CCOCC1,outcome,[1],inactive
same,outcome,[2],inactive
same,outcome,[3],inactive
same,outcome,[4],inactive
same,outcome,[5],inactive
same,outcome,[6],inactive
same,outcome,[7],inactive
C=CC(=O)OCC(CO)(COC(=O)C=C)COC(=O)C=C,AC50,[1],1.7 µM (active)
same,AC50,[2],709 nM (active)
same,AC50,[3],1.19 µM (active)
same,AC50,[4],994 nM (active)
same,AC50,[5],1090 nM (active)
same,AC50,[6],1880 nM (active)
same,AC50,[7],964 nM (active)
CCCCCCCCCCCCS,outcome,[1],inactive
same,outcome,[2],inactive
same,outcome,[3],inactive
same,outcome,[4],inactive
same,outcome,[5],inactive
same,outcome,[6],inactive
same,AC50,[7],23100 nM (active)
O=C(O)C(F)(F)OC(F)(F)C(F)(F)OC(F)(F)C(F)(F)C(F)(F)C(F)(F)F,AC50,[1],22.1 µM (active)
same,outcome,[1],inactive
same,outcome,[2],inactive
same,outcome,[3],inactive
same,outcome,[4],inactive
same,outcome,[5],inactive
same,outcome,[6],inactive
same,outcome,[7],inactive
CCCCCCCCCC(=O)OCC,outcome,[1],inactive
same,outcome,[2],inactive
same,outcome,[3],inactive
same,outcome,[4],inactive
same,outcome,[5],inactive
same,outcome,[6],inactive
same,outcome,[7],inactive
CC(C)(C)c1cccc(O)c1,outcome,[1],inactive
same,outcome,[2],inactive
same,outcome,[3],inactive
same,outcome,[4],inactive
same,outcome,[5],inactive
same,outcome,[6],inactive
same,outcome,[7],inactive
O=C(O)C(F)(F)C(F)(F)C(F)(F)C(F)(F)C(F)(F)C(F)(F)C(F)(F)C(F)F,AC50,[1],19.8 µM (active)
same,outcome,[1],inactive
same,outcome,[2],inactive
same,AC50,[3],21 µM (active) and 22.2 µM (active)
same,outcome,[4],inactive
same,outcome,[5],inactive
same,outcome,[6],inactive
same,outcome,[7],inactive
CNC(=C[N+](=O)[O-])NCCSCc1ccc(CN(C)C)o1,outcome,[8],inactive
CC/C(=C(\c1ccccc1)c1ccc(OCCN(C)C)cc1)c1ccccc1,outcome,[8],inactive
c1ccc2scnc2c1,outcome,[9],inactive
same,outcome,[10],inactive
same,outcome,[11],inactive
same,outcome,[12],inactive
same,outcome,[13],inactive
same,outcome,[14],inactive
same,outcome,[15],inactive
same,outcome,[16],inactive
same,outcome,[17],inactive
same,outcome,[18],inactive
